The text below walks through data of PubChem BioAssay (NCI).

The structures appear in SMILES notation. The panel holds about 79,000 compounds, 15% with a hit somewhere; the sample as a whole holds those more often. Values without a mark were called inactive. Calls of active or inactive are those of the source. No stated cut-off is given here; in the data, active means growth inhibition above about 70%; inactive means the rest.

A short description of experiment [1]: NCI Yeast Anticancer Drug Screen. Data for the rad50 strain (AID 155).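 Further: 0% = growth of vehicle-only cultures of the same strain.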 To be noted: S. cerevisiae rad50 strain growth inhibition; at 50.0 µM; hits give high values. Put shortly:
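Yeast carrying a defined DNA repair defect were exposed to test compounds, and growth was compared with vehicle-treated controls to give percent inhibition.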

The nature of experiment [2]: NCI Yeast Anticancer Drug Screen. Data for the mec2-1 strain (AID 157). The conditions noted are these: S. cerevisiae mec2-1 strain, at 50.0 µM, hits give high values. Put shortly:
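Compounds were applied to mec2-1 yeast cells. Their growth was then compared with that of vehicle-treated cultures to give growth inhibition.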

Experiment [3] can be described thus: NCI Yeast Anticancer Drug Screen. Data for the sgs1 mgt1 strain (AID 161).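 Further: 0% = growth of cultures given vehicle only.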 The conditions noted are these: S. cerevisiae sgs1 mgt1 strain, at 50.0 µM, hits give high values. The method in brief:
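Yeast cells carrying a defined DNA-repair defect were exposed to test compounds. Growth inhibition was measured relative to vehicle-treated controls.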

Experiment [4] can be described thus: NCI Yeast Anticancer Drug Screen. Data for the cln2 rad14 strain (AID 165).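 Further: 0% = growth equal to vehicle treated cultures.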 To be noted: S. cerevisiae cln2 rad14 strain, at 50.0 µM, hits give high values. The method in brief:
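Strain: cln2 rad14 yeast, altered in cell cycle control and DNA damage repair. Read-out: growth inhibition vs vehicle.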

Experiment [5] in a line: NCI Yeast Anticancer Drug Screen. Data for the bub3 strain (AID 167). The conditions noted are these: S. cerevisiae bub3 mutant strain, at 50.0 µM, hits give high values. The method in brief:
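Compounds were applied to a genetically altered yeast strain carrying a cell-cycle control defect. Growth inhibition was scored against vehicle-treated controls.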

A short description of experiment [6]: NCI Yeast Anticancer Drug Screen. Data for the mlh1 rad18 strain (AID 175). To be noted: S. cerevisiae mlh1 rad18 strain growth inhibition; at 50.0 µM; hits give high values. The method in brief: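 A repair-deficient yeast strain is exposed to test compound, and growth is scored relative to vehicle-treated controls.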

Take `CC(Nc1cnccn1)Nc1cnccn1`: the growth inhibition in experiment [1] was -3.1%; in experiment [2], -3.55%; in experiment [3], -0.4%; in experiment [4] it was -23.4%; in experiment [5], -5.2%; in experiment [6], 1.05%.
With `O=S1(=O)C2CCC(C2)C1Cl` (stereo unspecified), the growth inhibition in experiment [1] was 4.5%; in experiment [2], 2.75%; in experiment [3] it was 7.45%; in experiment [4], -18.9%; in experiment [5], -1.05%; in experiment [6], 4.2%.
With `NNc1c(F)c(F)c2c(F)c(F)c(F)c(F)c2c1F`, the growth inhibition in experiment [1] was 97.8% (active); in experiment [2], 96.5% (active); in experiment [3], 95.5% (active); in experiment [4], 94.5% (active); in experiment [5], 97.7% (active); in experiment [6] it was 97.5% (active).
`CCOC(=O)C1=C(C)OC(=O)CC1C` (stereo unspecified): the growth inhibition in experiment [1] was 33.2%; in experiment [2] it was -15.8%; in experiment [3], 3.75%; in experiment [4] it was 9.05%; in experiment [5] it was -23.6%; in experiment [6], 14%.
Turning to `O=C(O)C1Cc2ccccc2OC1=O` (stereo unspecified), the growth inhibition was -18% in experiment [1]; -25.6% in experiment [2]; -16.7% in experiment [3]; 0.6% in experiment [4]; 0.35% in experiment [5]; -21.6% in experiment [6].
For `COc1cc(NCCCCCCNCC(C)C)c2nccc(C)c2c1`, the growth inhibition in experiment [1] was 53.1%; in experiment [2], 44.5%; in experiment [3], 62.8%; in experiment [4], 18.1%; in experiment [5], 37.6%; in experiment [6], 21.6%.
Take `CC(=O)c1c(C)n(-c2ccccc2)c2c1nnc1ccccc12`: the growth inhibition in experiment [1] is 3.3%; in experiment [2], 3.65%; in experiment [3], 22.2%; in experiment [4], -8.65%; in experiment [5] it was -5.65%; in experiment [6], 4.15%.
`COc1ccc(OC)c(/C=C2/C(=O)N(c3ccccc3)N=C2C)c1`: the growth inhibition in experiment [1] was -7.55%; in experiment [2], -1.25%; in experiment [3], 5.6%; in experiment [4], -1.85%; in experiment [5] it was 15.5%; in experiment [6], 4.75%.
Turning to `O=C(OCC(OC(=O)c1ccccc1)C(OC(=O)c1ccccc1)C(COC(=O)c1ccccc1)OC(=O)c1ccccc1)c1ccccc1` (stereo unspecified), the growth inhibition in experiment [1] is 67%; in experiment [2] it was 26.1%; in experiment [3], 56.9%; in experiment [4] it was 0.2%; in experiment [5], 16.4%; in experiment [6], 52.4%.
For the compound `N#Cc1c(-c2ccccc2)c(C#N)c(=O)n(N)c1N`, the growth inhibition in experiment [1] is -6.7%; in experiment [2] it was -0.8%; in experiment [3] it was 7.35%; in experiment [4] it was 2.5%; in experiment [5], 23.1%; in experiment [6] it was 16.9%.
Regarding `COCCOCCOCCC(=O)NC1CC2CCC1(C)C2(C)C` (stereo unspecified), the growth inhibition in experiment [1] is -10.5%; in experiment [2], -1.85%; in experiment [3], 8.2%; in experiment [4] it was -16.7%; in experiment [5], 23.7%; in experiment [6] it was 15.4%.
With `COc1cc(OC)c(NC(=O)ON2C(=O)c3ccccc3C2=O)cc1Cl`, the growth inhibition in experiment [1] was 8.2%; in experiment [2], -1.75%; in experiment [3], -2.3%; in experiment [4], 11.8%; in experiment [5], 0.5%; in experiment [6], 24.6%.
`CCOC(=O)c1[nH]c2ccc(O)c3c2c1CCC3=O`: the growth inhibition in experiment [1] was 30.6%; in experiment [2], -4.15%; in experiment [3], -3.6%; in experiment [4], 13.1%; in experiment [5], 6.4%; in experiment [6], 16.5%.
On to `CC1(C)O[C@@H]2[C@@H](COC(=O)c3ccccc3)C[C@@H](C#N)[C@@H]2O1`, for which the growth inhibition was 4.05% in experiment [1]; -0.85% in experiment [2]; -25.6% in experiment [3]; 24.9% in experiment [4]; 38.9% in experiment [5]; -11.2% in experiment [6].
In the case of `O=C(Nc1ccc(Cl)cc1)c1ccc(Cl)cc1Cl`, the growth inhibition in experiment [1] was -11.8%; in experiment [2] it was 10.7%; in experiment [3], -2.5%; in experiment [4], -39.1%; in experiment [5], 13.7%; in experiment [6] it was -0.15%.
With `O=C(Nc1nccs1)Nc1cc(F)ccc1F`, the growth inhibition is 5.7% in experiment [1]; 42.5% in experiment [2]; 21.5% in experiment [3]; -13.2% in experiment [4]; 36.6% in experiment [5]; 8.35% in experiment [6].
With `COc1ncnc2c(NC3OC(CO)C(O)C3O)ncnc12` (stereo unspecified), the growth inhibition in experiment [1] is 7.2%; in experiment [2] it was -6.5%; in experiment [3] it was -5.4%; in experiment [4], 12.4%; in experiment [5] it was -9.2%; in experiment [6], -9.3%.
For `CCOC(=O)C(NC(=O)CC)(C(F)(F)F)P(=O)(OCC)OCC` (stereo unspecified), the growth inhibition is -22.5% in experiment [1]; -12.3% in experiment [2]; -35.7% in experiment [3]; -11.8% in experiment [4]; 14.1% in experiment [5]; -9.35% in experiment [6].
In the case of `CCCCCN(CCCCC)c1ccc(/C=C/c2ccnc3ccccc23)cc1`, the growth inhibition in experiment [1] is 1.6%; in experiment [2], 7.05%; in experiment [3] it was 22.9%; in experiment [4], -15.7%; in experiment [5], -10.2%; in experiment [6], 14.6%.
As for `S=C1CC(c2ccccc2)Sc2ccccc2N1` (stereo unspecified), the growth inhibition in experiment [1] was -1.45%; in experiment [2], 1.85%; in experiment [3], 13.9%; in experiment [4] it was 1.8%; in experiment [5], 30.3%; in experiment [6], -25.6%.
Consider `CCCCCCCCCCOC1C(C(C)OCCCN(C)C)OC2OC3(CCCCC3)OC21` (stereo unspecified), for which the growth inhibition in experiment [1] was 91.8% (active); in experiment [2], 93.3% (active); in experiment [3], 40.7%; in experiment [4] it was 16.1%; in experiment [5], -31.6%; in experiment [6], 86.2% (active).
